HCMV antiviral: blocks human cytomegalovirus replication; activity change, negative = inhibition, % at 57.5 µM; HFF cells, HCMV-luciferase reporter, 72 h; active compounds read low; AID 1259415; hit rate 4.5% among 410,000; in the data active means activity change below about -60%; inconclusive means no clear call, values can overlap the other calls; inactive means above about -39%
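After 16 h attachment at 37C, HFF cells received test compound and HCMV-luciferase (1 PFU/cell); reporter luminescence read 72 h later, data normalized against buffer-only and known inhibitor Salinomycin.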
HCV inhibitor: blocks hepatitis C virus. Huh7.5.1 HCVcc-Cre infection, luciferase reporter, 44 h. Potency, µM (doses to about 41.8 µM), inactives show at the top dose activity change, negative = inhibition, most hits filed as inhibitors. hit rate 3.4% among 340,000; further: potency means the concentration at half of the fitted maximal effect
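After 44 h co-culture of compound, cells and HCVcc-Cre (~0.5 moi), substrate is added for 15 min at room temperature and luciferase measured over 15 sec. Cells were seeded at 1,000/well and pre-cultured 4 h.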
Vaccinia Venus: inhibitors of vaccinia virus (Venus reporter). Vaccinia virus Venus reporter expression, fluorescence. Potency, µM (top dose mostly 36.5 µM), for inactives: at the top dose activity change, negative = inhibition, most hits filed as inhibitors. hit rate 0.46% among 330,000; calls by dose curve; tested in A549 cells; further: potency means the concentration at half of the fitted maximal effect; nearly all actives have a fitted effect of over 30% in size
FBPA Giardia inh: inhibitors of Giardia lamblia fructose-1,6-bisphosphate aldolase | Potency, µM (titrated, usually from 59.6 µM), inactives show at the highest dose activity, negative = inhibition, hits mostly inhibitors | purified Giardia FBPA | AID 2451 | hit rate 0.71% among 290,000; further: potency means the concentration at half of the fitted maximal effect; nearly all actives have a fitted effect of over 55% in size
Target sequence (A8B2U2 whole entry, looked up): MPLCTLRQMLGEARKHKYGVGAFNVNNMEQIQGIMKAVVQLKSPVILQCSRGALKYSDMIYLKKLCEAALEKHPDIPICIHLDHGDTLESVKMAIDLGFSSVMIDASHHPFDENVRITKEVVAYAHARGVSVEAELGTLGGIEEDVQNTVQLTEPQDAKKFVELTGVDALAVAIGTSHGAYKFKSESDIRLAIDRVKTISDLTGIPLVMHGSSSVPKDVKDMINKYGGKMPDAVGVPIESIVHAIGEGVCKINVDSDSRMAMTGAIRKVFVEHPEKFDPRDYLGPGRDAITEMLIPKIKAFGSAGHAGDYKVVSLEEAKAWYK
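40 nM FBPA preincubated 10 min at RT with compound (up to 57.5 uM final), then substrate plus GAPDH/TPI/NAD/arsenate coupling and diaphorase/resazurin added. Fluorescence read after 20 min at RT, 525/598 nm.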
Vaccinia mCherry: inhibitors of vaccinia virus infection (mCherry reporter signal) | Vaccinia virus mCherry reporter infection, fluorescence | hit rate 0.63% among 310,000 | Potency, µM (top dose mostly 36.5 µM), for inactives: at the top dose activity change, negative = inhibition, hits mostly inhibitors; calls by dose curve; tested in A549 cells; further: potency means the concentration at half of the fitted maximal effect; nearly all actives have a fitted effect of over 35% in size
FMDV inh: antivirals against foot and mouth disease virus | FMDV antiviral cell-based qHTS | AID 1159524 | hit rate 1.2% among 410,000 | Potency, µM (series often up to 57.9 µM), for inactives: at the top dose activity change, negative = inhibition, hits mostly inhibitors; calls by dose curve; tested in HEK293T cells; further: read-out not given here; potency means the concentration at half of the fitted maximal effect; nearly all actives have a fitted effect of over 45% in size
Active calls of the source: *; i = inactive; ? = inconclusive; nt = not tested or not shown; [ ] = dose if it differs, or a comment. Compounds with a hit are over-represented: about 7.5% of the library has one in this group of screens. Unless noted, the call rests on the fitted dose curve; in most records, active means well fitted curve in the direction sought with a large enough effect; inconclusive means small, poorly fitted or top-dose-only effect, or another doubt; inactive means no such curve, though single readings can be large; an effect the other way counts as inactive or inconclusive. On the % scale 0 is the no-effect control and ±100 the full control effect.

SMILES | HCMV antiviral | HCV inhibitor | Vaccinia Venus | FBPA Giardia inh | Vaccinia mCherry | FMDV inh
CC(C)c1nc2ccc(C(=O)Nc3ccccc3F)cc2o1 | -62.6* | nt | ? | nt | ? | ?
COc1ccc(C2C(=O)N(C3CCC(C)CC3)CC(=O)N2CCc2ccccc2)cc1OC (centres undefined) | ? | nt | -8.5% | nt | -6.9% | -2.0%
CCN(CC)CCCN(C(C)=O)c1nc(-c2cc(OC)ccc2OC)cs1 | ? | 6.31µM* | nt | -11.7% | nt | 32.9%
O=C(COc1ccccc1)NC1CCN(Cc2ccccc2)CC1 | 25.9 | 7.1% | nt | 2.1% | nt | 5.8%
COc1cc2c(cc1OC)-c1c3c(cc4c1[C@@H](C2)N(C)CC4)OCO3 | -75.6* | ? | -12.8% | ? | ? | ?
N#Cc1cc2c(=O)n3ccccc3nc2n(-c2nnc(SCc3ccc(F)cc3)s2)c1=O | 1.3 | nt | 3.7% | nt | -1.0% | -12.7%
COC(=O)c1c(NC(=O)C2CC2)sc2c1CCCC2 | 1.5 | 10µM* | -4.3% | -0.9% | -23.7% | -8.8%
O=C(/C=C/c1ccc2c(c1)OCO2)Nc1nncs1 | 77.1 | 0.0% | nt | 8.5% | nt | 57.8%
CN(C(=O)c1ccccc1-c1ccccc1C(=O)O)c1ccccc1 | 8.1 | 16.5% | -17.9% | 9.6% | i | 2.9%
C[C@@H](C(=O)NC1CCN(Cc2ccccc2)CC1)N1C(=O)N2CCc3c([nH]c4ccccc34)[C@@]2(C)C1=O | -13.0 | 7.94µM* | -20.7% | 13.7% | -20.7% | ?
CCCNC(=O)NC(=O)CSc1nncs1 | -23.4 | 11.0% | -21.8% | -3.2% | i | 12.2%
O=C(O)c1ccccn1 | -10.3 | 12.6% | -11.0% | nt | i | -15.3%
CCOC(=O)c1c(-n2c(C)cc(/C=C3/C(=O)NC(=O)N(CC)C3=O)c2C)sc2c1CCCC2 | -6.1 | 4.6% | 0.0% | nt | -9.8% | ?
O=C(Nc1cccc(-c2nc3ccccc3[nH]2)c1)c1cccc(NC(=O)c2ccco2)c1 | -102.4* | 3.55µM* | nt | 4.0% | nt | 31.6µM*
CN(CC(=O)Nc1cc(S(=O)(=O)N2CCCCCC2)ccc1Cl)Cc1ccc2c(c1)OCO2 | -0.7 | ? | nt | nt | nt | -26.5%
O=C(O)CCCCCCCCc1cn(Cc2ccc(C(=O)c3ccccc3)cc2)nn1 | -5.2 | -17.6% | -26.9% | -1.6% | -6.0% | -14.7%
O=C(c1cc2nc(-c3cccs3)cc(C(F)(F)Cl)n2n1)N1CCCc2ccccc21 | -86.5* | 7.08µM* | -13.2% | 3.3% | i | nt
CCCOc1c(OC)cccc1C1CC(=O)Nc2cc3c(cc21)OCO3 (centres undefined) | -19.1 | 11.2µM* | ? | -5.0% | nt | ?
Cc1ccc(-c2nc3n(n2)Cc2ccccc2-3)cc1 | 92.0 | 2.3% | -19.3% | -17.2% | -2.6% | -83.7%
Cc1nn(-c2ccccc2)c(C)c1/C=N/NC(=O)c1cc(-c2ccc(Cl)s2)[nH]n1 | -11.2 | ? | nt | 0.3% | nt | 3.98µM*
COc1ccc(Nc2nccc3c2cc(-c2cccc(C(F)(F)F)c2)n3C)c(OC)c1 | 14.8 | nt | nt | nt | nt | nt
Cc1ccc2sc(N(CCCN(C)C)C(=O)c3ccc(S(=O)(=O)N4CCc5ccccc5C4)cc3)nc2c1C | -16.4 | ? | -17.2% | nt | -5.7% | -4.3%
Cc1nn2c(=O)cc(COc3ccc(/C=C(\C#N)C(=O)Nc4ccccc4)cc3Cl)nc2s1 | -2.8 | nt | -1.6% | nt | -3.2% | 2.1%
CCCN1CNc2c(c(=O)[nH]c(=S)n2CCC(C)C)C1 | nt | nt | -11.7% | nt | i | nt
Cc1ccc(OCCOc2ccc(Br)cc2)c([N+](=O)[O-])n1 | 84.2 | ? | -25.5% | -6.3% | -5.2% | -5.7%
SMILES | HCMV antiviral | HCV inhibitor | Vaccinia Venus | FBPA Giardia inh | Vaccinia mCherry | FMDV inh
COc1cc(OC)cc(-c2nnc(NC(=O)CCS(=O)(=O)c3ccc(F)cc3)o2)c1 | -2.4 | 11.4% | 7.94µM* | nt | 5.62µM* | -27.7%
CCS(=O)(=O)c1ccc2oc(SCC(=O)NCCC3=CCCCC3)nc2c1 | -102.8* | 3.0% | -16.4% | 5.1% | nt | ?
Cc1ccc([N+](=O)[O-])cc1CN1CCN(c2ncc(Cc3ccccc3)cn2)CC1 | 18.8 | nt | -17.0% | nt | -13.1% | ?
Cc1ccc(Cl)cc1-c1cc(C(=O)N2CCc3ccccc3C2)[nH]n1 | -98.4* | nt | -7.9% | nt | i | 9.3%
O=C1NCCOC(=O)[C@@H](Cc2ccc(F)cc2)CC/C=C/C[C@H]1CC(=O)N(CCO)Cc1ccccc1 | -32.5 | 11.2µM* | -29.8% | nt | ? | ?
Cc1ccc(N2CCN(Cc3nnc(-c4ccc5c(c4)OCO5)o3)CC2)c(C)c1 | 4.4 | nt | -13.6% | nt | -12.2% | -9.1%
COc1ccc(N(C)C(=O)c2oc(=O)c3ccccc3c2-c2ccc(C)cc2)c(OC)c1 | -11.3 | 10µM* | -6.7% | 5.4% | -5.3% | ?
COC(=O)C(N)CCCN=C(N)N[N+](=O)[O-] (centres undefined) | nt | nt | nt | -2.3% | nt | nt
O=C(Nc1ccc(Oc2cccc(C(F)(F)F)c2)nc1)c1ccco1 | -71.9* | 10µM* | -21.2% | -4.9% | -3.6% | ?
COCc1ccc(C(=O)Nc2cccc(S(=O)(=O)N(C)c3ccccc3)c2)cc1 | -95.8* | 22.4µM* | -10.6% | nt | i | ?
CS(=O)(=O)N(CC(=O)Nc1cccc([N+](=O)[O-])c1)c1cccc(F)c1 | 11.4 | -8.1% | nt | 0.9% | nt | -27.2%
Cc1ccc(-c2nc(-c3ccccc3)no2)c(Cl)c1 | -79.4* | 5.8% | -21.7% | 1.7% | -10.8% | -37.9%
O=C(Cc1ccccc1[N+](=O)[O-])NCC1(c2cccc3c2OCO3)OCCO1 | 0.6 | -8.8% | -10.6% | nt | -1.8% | -18.8%
N=c1sc2c(n1Cc1ccccc1)CCCC2 | -35.3 | 1.3% | -15.2% | -0.5% | i | nt
COc1ccc(C(=O)c2ccc3oc(-c4ccc(OC)cc4)c(-c4ccc(O)cc4)c3c2)cc1 | -64.5* | 8.91µM* | -28.7% | nt | -10.9% | -5.8%
Cc1ccc(F)c(CNC(=O)C2(C)CCCN2C(=O)C(C)C)c1F (centres undefined) | -9.6 | nt | 10.0% | nt | i | -12.2%
COc1ccc(Cn2cc(CN3CC(N4CCSCC4)CS3(=O)=O)nn2)cc1 (centres undefined) | -100.5* | nt | -1.9% | nt | -0.3% | -13.8%
O=S(=O)(Nc1ccccc1N1CCOCC1)c1c(F)cc(F)cc1Br | -21.5 | 0.0% | nt | nt | nt | -14.4%
CCOC(=O)CSc1nnc(NC(=O)c2cc([N+](=O)[O-])cc([N+](=O)[O-])c2)s1 | -10.2 | 0.9% | -1.4% | 0.4% | -19.4% | 35.5µM*
CCOC(=O)c1cc2c(=O)n3ccccc3nc2n(CC2CCCO2)c1=NC(=O)c1ccc(OC)cc1OC (centres undefined) | 7.9 | nt | -5.3% | nt | -18.2% | 20.3%
CN(C)c1ccc(-c2n(C)c3ccccc3[n+]2C)cc1 | -97.1* | 8.91µM* | ? | ? | ? | nt
COC(=O)C(c1ccccc1)(c1cn(C)c2ccccc12)C(Nc1ccccc1)c1ccc(Br)cc1 (centres undefined) | -19.4 | nt | nt | nt | nt | nt
Cc1nc(-c2ccccn2)nc(SCC(=O)c2ccccc2)c1Cl | -82.3* | -74.4% | ? | 11.2% | ? | ?
Cc1ccc(Cl)cc1N1CCN(C(=O)c2ccc(CN3CCOCC3)cc2)CC1 | 5.7 | 25.1µM* | -26.3% | 0.2% | -23.0% | nt

Screening results as filed in PubChem BioAssay.
